Columns and labels:
POU1 (OCT1 POU domain) = POU1 (OCT1 POU domain) (human, UniProt P14859 260-458); test: EMSA-SELEX-seq; no BOB1; 20 mM Tris-HCl pH 7.6, 140 mM NaCl, 10% glycerol, 0.5 mM EDTA, 0.05% Triton X-100, 0.1 mg/mL BSA, 0.1 mg/mL poly(dI-dC), 5 mM DTT, room temperature, 20 min; high values mean tight binding; settings: protein: recombinant; dsDNA, one strand shown
Procedure, shortened: (§1)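 After expression in E. coli BL21, tagged POU-domain proteins were purified under denaturing conditions and then renatured. Each binding reaction held 30 ng protein and 300 ng of a PCR-amplified double-stranded random 35-nt library in 20 μL Tris–HCl pH 7.6 binding buffer, with or without 28 ng coactivator protein, for 20 min at RT. Bands holding complexes were cut from native 6% PAGE, eluted and PCR-amplified across four rounds, and the output was Illumina-sequenced. The value given for binding preference is the share, in percent, of sequenced 8-mers fitting a motif pattern.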

POU2 (OCT2 POU domain) = molecular target: T1, POU2 (OCT2 POU domain) (human, UniProt P09086 175-386); test: as above; settings: protein: recombinant; dsDNA, one strand shown
T1 sequence: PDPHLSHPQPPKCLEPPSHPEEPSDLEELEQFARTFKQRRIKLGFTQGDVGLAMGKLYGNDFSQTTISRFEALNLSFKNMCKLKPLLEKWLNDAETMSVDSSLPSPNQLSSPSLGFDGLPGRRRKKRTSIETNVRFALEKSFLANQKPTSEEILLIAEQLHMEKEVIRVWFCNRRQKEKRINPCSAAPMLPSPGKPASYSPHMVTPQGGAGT
Procedure, shortened: as §1

[1] = molecular target: POU1 (OCT1 POU domain);BOB1 (OBF1, OCA-B) (human;human, UniProt P14859;Q16633 260-458;1-256, |); test: EMSA-SELEX-seq; with BOB1 (ternary complex band); 20 mM Tris-HCl pH 7.6, 140 mM NaCl, 10% glycerol, 0.5 mM EDTA, 0.05% Triton X-100, 0.1 mg/mL BSA, 0.1 mg/mL poly(dI-dC), 5 mM DTT, room temperature, 20 min; high values mean tight binding; settings: protein: recombinant;recombinant; copies: 1;1; dsDNA, one strand shown
Procedure, shortened: as §1

[2] = molecular target: T2, POU2 (OCT2 POU domain);BOB1 (OBF1, OCA-B) (human;human, UniProt P09086;Q16633 175-386;1-256, |); test: as above; settings: protein: recombinant;recombinant; copies: 1;1; dsDNA, one strand shown
T2 sequence 1: T1 sequence
T2 sequence 2: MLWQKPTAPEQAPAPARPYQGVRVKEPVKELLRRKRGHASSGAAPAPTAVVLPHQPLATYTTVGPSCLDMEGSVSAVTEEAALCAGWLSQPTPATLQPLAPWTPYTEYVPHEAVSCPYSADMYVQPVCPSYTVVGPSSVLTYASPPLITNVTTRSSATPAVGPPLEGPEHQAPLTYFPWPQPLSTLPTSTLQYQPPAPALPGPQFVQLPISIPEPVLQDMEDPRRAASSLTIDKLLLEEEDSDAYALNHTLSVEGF
Procedure, shortened: as §1

Chain of POU1 (OCT1 POU domain) (P14859 260-458): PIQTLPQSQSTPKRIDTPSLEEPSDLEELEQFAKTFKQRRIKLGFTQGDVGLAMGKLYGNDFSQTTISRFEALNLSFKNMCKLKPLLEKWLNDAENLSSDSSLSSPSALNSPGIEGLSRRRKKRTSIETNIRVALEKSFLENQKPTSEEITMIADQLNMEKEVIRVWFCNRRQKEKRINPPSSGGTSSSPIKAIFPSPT

Row | Sequence | binding signal (POU1 (OCT1 POU domain)) | binding signal (POU2 (OCT2 POU domain)) | binding signal [1] | binding signal [2]
1 | ACGTCAAG | 0.0191 % of ANNNNAAN 8-mers | 0.0253 % of ANNNNAAN 8-mers | 0.0203 % of ANNNNAAN 8-mers | 0.0198 % of ANNNNAAN 8-mers
2 | ACTCGAAA | 0.0271 % of ANNNNAAN 8-mers | 0.0357 % of ANNNNAAN 8-mers | 0.0293 % of ANNNNAAN 8-mers | 0.0314 % of ANNNNAAN 8-mers
3 | AAGGGAAA | 0.196 % of ANNNNAAN 8-mers | 0.146 % of ANNNNAAN 8-mers | 0.255 % of ANNNNAAN 8-mers | 0.136 % of ANNNNAAN 8-mers
4 | AGGCGAAT | 0.0618 % of ANNNNAAN 8-mers | 0.069 % of ANNNNAAN 8-mers | 0.0593 % of ANNNNAAN 8-mers | 0.0743 % of ANNNNAAN 8-mers
5 | ACGATAAA | 0.037 % of ANNNNAAN 8-mers | 0.0432 % of ANNNNAAN 8-mers | 0.0324 % of ANNNNAAN 8-mers | 0.0487 % of ANNNNAAN 8-mers
6 | ATGATAAA | 0.104 % of ANNNNAAN 8-mers | 0.131 % of ANNNNAAN 8-mers | 0.0644 % of ANNNNAAN 8-mers | 0.0619 % of ANNNNAAN 8-mers
7 | ATTAGAAC | 0.0427 % of ANNNNAAN 8-mers | 0.0564 % of ANNNNAAN 8-mers | 0.0355 % of ANNNNAAN 8-mers | 0.0355 % of ANNNNAAN 8-mers
8 | AAGGTAAC | 0.0313 % of ANNNNAAN 8-mers | 0.0293 % of ANNNNAAN 8-mers | 0.0234 % of ANNNNAAN 8-mers | 0.0322 % of ANNNNAAN 8-mers
9 | AGTCCAAG | 0.0236 % of ANNNNAAN 8-mers | 0.0253 % of ANNNNAAN 8-mers | 0.0261 % of ANNNNAAN 8-mers | 0.0215 % of ANNNNAAN 8-mers
10 | ATTTCAAC | 0.0416 % of ANNNNAAN 8-mers | 0.0414 % of ANNNNAAN 8-mers | 0.041 % of ANNNNAAN 8-mers | 0.0429 % of ANNNNAAN 8-mers
11 | ACTATAAT | 0.0595 % of ANNNNAAN 8-mers | 0.0748 % of ANNNNAAN 8-mers | 0.0472 % of ANNNNAAN 8-mers | 0.0388 % of ANNNNAAN 8-mers
12 | ATAAAAAT | 0.131 % of ANNNNAAN 8-mers | 0.125 % of ANNNNAAN 8-mers | 0.114 % of ANNNNAAN 8-mers | 0.09 % of ANNNNAAN 8-mers
13 | AGACGAAT | 0.0461 % of ANNNNAAN 8-mers | 0.0581 % of ANNNNAAN 8-mers | 0.0418 % of ANNNNAAN 8-mers | 0.0479 % of ANNNNAAN 8-mers
14 | AGCCAAAA | 0.0355 % of ANNNNAAN 8-mers | 0.038 % of ANNNNAAN 8-mers | 0.0499 % of ANNNNAAN 8-mers | 0.0305 % of ANNNNAAN 8-mers
15 | AAAGCAAT | 0.05 % of ANNNNAAN 8-mers | 0.0455 % of ANNNNAAN 8-mers | 0.0652 % of ANNNNAAN 8-mers | 0.0371 % of ANNNNAAN 8-mers
16 | ATTAGAAT | 0.5 % of ANNNNAAN 8-mers | 0.61 % of ANNNNAAN 8-mers | 0.133 % of ANNNNAAN 8-mers | 0.18 % of ANNNNAAN 8-mers
17 | ATGTTAAG | 0.128 % of ANNNNAAN 8-mers | 0.146 % of ANNNNAAN 8-mers | 0.0835 % of ANNNNAAN 8-mers | 0.0966 % of ANNNNAAN 8-mers
18 | ATCCTAAG | 0.0324 % of ANNNNAAN 8-mers | 0.0299 % of ANNNNAAN 8-mers | 0.0312 % of ANNNNAAN 8-mers | 0.0405 % of ANNNNAAN 8-mers
19 | AATTGAAG | 0.069 % of ANNNNAAN 8-mers | 0.0725 % of ANNNNAAN 8-mers | 0.0624 % of ANNNNAAN 8-mers | 0.052 % of ANNNNAAN 8-mers
20 | AGGGGAAG | 0.0557 % of ANNNNAAN 8-mers | 0.0673 % of ANNNNAAN 8-mers | 0.0507 % of ANNNNAAN 8-mers | 0.057 % of ANNNNAAN 8-mers
21 | ACTAAAAT | 0.0805 % of ANNNNAAN 8-mers | 0.0714 % of ANNNNAAN 8-mers | 0.0663 % of ANNNNAAN 8-mers | 0.0528 % of ANNNNAAN 8-mers
22 | ACATGAAA | 0.0671 % of ANNNNAAN 8-mers | 0.0708 % of ANNNNAAN 8-mers | 0.0823 % of ANNNNAAN 8-mers | 0.0619 % of ANNNNAAN 8-mers
23 | ATCCAAAA | 0.0591 % of ANNNNAAN 8-mers | 0.0414 % of ANNNNAAN 8-mers | 0.0722 % of ANNNNAAN 8-mers | 0.0446 % of ANNNNAAN 8-mers
24 | AACTGAAG | 0.0256 % of ANNNNAAN 8-mers | 0.0391 % of ANNNNAAN 8-mers | 0.0215 % of ANNNNAAN 8-mers | 0.0338 % of ANNNNAAN 8-mers
25 | AAAATAAG | 0.13 % of ANNNNAAN 8-mers | 0.125 % of ANNNNAAN 8-mers | 0.148 % of ANNNNAAN 8-mers | 0.114 % of ANNNNAAN 8-mers
26 | AATTGAAT | 0.203 % of ANNNNAAN 8-mers | 0.238 % of ANNNNAAN 8-mers | 0.127 % of ANNNNAAN 8-mers | 0.125 % of ANNNNAAN 8-mers
27 | AATAGAAC | 0.0381 % of ANNNNAAN 8-mers | 0.0541 % of ANNNNAAN 8-mers | 0.0382 % of ANNNNAAN 8-mers | 0.0462 % of ANNNNAAN 8-mers
28 | ATGGCAAG | 0.0355 % of ANNNNAAN 8-mers | 0.0414 % of ANNNNAAN 8-mers | 0.0351 % of ANNNNAAN 8-mers | 0.0371 % of ANNNNAAN 8-mers
29 | AAAGAAAA | 0.0988 % of ANNNNAAN 8-mers | 0.0892 % of ANNNNAAN 8-mers | 0.132 % of ANNNNAAN 8-mers | 0.0693 % of ANNNNAAN 8-mers
30 | AGTGAAAC | 0.0282 % of ANNNNAAN 8-mers | 0.0178 % of ANNNNAAN 8-mers | 0.0324 % of ANNNNAAN 8-mers | 0.0206 % of ANNNNAAN 8-mers

— paper PMC10812921, “Transcriptional Coactivator BOB1 (OBF1, OCA-B) Modulates the Specificity of DNA Recognition by the POU-Domain Factors OCT1 and OCT2 in a Monomeric Configuration”
